Assay outcomes (PubChem)
MITF inh – MITF inhibitors, primary screen, biochemical, AlphaScreen, human. Microphthalmia-associated transcription factor (Homo sapiens), O75030. AlphaScreen MITF homodimerization, bead proximity signal. inhibition, % at 2.6 µM. actives 0.91% (n = 650,000); in the data active = inhibition above about 50%;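 also: 0% = vehicle wells with protein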
TEAD-YAP inh – TEAD-YAP interaction inhibition, primary screen, TEAD-YAP interaction inhibitor project, luminescence, HEK-TIYL cells. TEAD-Gal4/YAP UAS-luciferase luminescence. inhibition, % at 9.12 µM. actives 1.4% (n = 640,000); in the data active = inhibition above about 32%;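 also: 0% = median of test compound wells and 100% = reference inhibitor wells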
GPR151 activ – activators of human GPR151, primary screen, cell-based, PathHunter beta-arrestin, luminescence; actives 1% (n = 650,000); PathHunter beta-arrestin GPR151 cells; G-protein coupled receptor 151 (Homo sapiens), Q8TDV0; activation, % at 11.2 µM; AID 1508602, 2020; in the data active = activation above about 4.9%;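 also: 0% = median of compound wells and 100% = cells with positive control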
Target sequence (Q8TDV0 whole entry, looked up): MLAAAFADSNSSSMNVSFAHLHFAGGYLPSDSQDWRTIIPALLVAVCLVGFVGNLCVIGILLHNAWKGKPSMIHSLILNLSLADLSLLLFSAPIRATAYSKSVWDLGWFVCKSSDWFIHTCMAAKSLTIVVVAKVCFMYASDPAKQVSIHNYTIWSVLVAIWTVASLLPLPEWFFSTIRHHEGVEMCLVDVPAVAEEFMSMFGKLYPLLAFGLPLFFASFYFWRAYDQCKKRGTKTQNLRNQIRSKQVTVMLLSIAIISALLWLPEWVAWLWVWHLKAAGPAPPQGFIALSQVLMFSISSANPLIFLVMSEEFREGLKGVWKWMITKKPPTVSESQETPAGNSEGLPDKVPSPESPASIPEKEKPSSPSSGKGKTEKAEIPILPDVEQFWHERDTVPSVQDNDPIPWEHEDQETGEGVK
FBW7 activator – FBW7 E3 ligase activators, primary screen, biochemical, AlphaScreen, human. actives 0.13% (n = 650,000). normalized activity (activation), % at 26.1 µM. F-box/WD repeat-containing protein 7 (Homo sapiens), Q969H0. AID 1259310, 2017. AlphaScreen FBW7–phospho-cyclin E peptide binding, activator screen; in the data active = normalized activity above about 1.9%;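 also: purified mutant Fbw7 with reduced substrate affinity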
MITF inh conf – MITF inhibitors, retest of hits, confirmation, biochemical, AlphaScreen, triplicate; shares compounds with MITF inh; AlphaScreen MITF homodimerization, biotin/His-MITF beads; inhibition, % at 2.6 µM; actives 16% (n = 4,700); AID 1259372, 2018;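 active = inhibition above a cutoff derived from the DMSO control wells, cut at about 28% in these data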;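 also: 0% = MITF dimer wells with DMSO only; inhibitors lower the bead chemiluminescence by keeping MITF from dimerizing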
AlphaScreen DR – AlphaScreen optical interference compounds, dose response, counter-screen, biochemical, HTS; shares compounds with MITF inh; AlphaScreen optical interference counterscreen, cell-free; IC50, µM; actives 6% (n = 480); AID 1259373, 2018; call rule not given here
AlphaScreen intf2 – AlphaScreen optical interference compounds, counter-screen for MITF inhibitor project, biochemical, triplicate; inhibition, % at 2.6 µM; actives 7.6% (n = 4,700); shares compounds with MITF inh; LysRS AlphaScreen counterscreen, signal interference;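 active = inhibition above a cutoff derived from the DMSO control wells, cut at about 30% in these data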
Numbers without * were called inactive; . = no result given; ! = a repeat was not active. Only some compounds are listed: those with a hit (about 3.5% of all), similar ones and a draw of the others.

SMILES	MITF inh	TEAD-YAP inh	GPR151 activ	FBW7 activator	MITF inh conf	AlphaScreen intf2	others
N#C/C(=C/Nc1ccccc1F)c1nc(-c2ccc([N+](=O)[O-])cc2)cs1	68*	-1	2	0	0	3
S=c1[nH]nc(-c2ccco2)n1/N=C/C=C/c1ccco1	73*	-8	-1	-1	33*	2	AlphaScreen DR=>6.5
Cc1cccc(NC(=O)c2ccc(COc3ccccc3Br)cc2)n1	70*	1	-1	0	-5	-5
O=C1CS(=O)(=O)C(c2ccccc2)N1c1ccccc1 (stereo not given)	72*	-2	3	0	-2	-1
O=[N+]([O-])c1ccc(N/N=C/c2ccco2)c(S(=O)(=O)N2CCOCC2)c1	63*	-5	0	0	33*	-1	AlphaScreen DR=>6.5
CCCc1cc(C(=O)N2CCC[C@@H](Cn3cc(C(=O)NCCOC)nn3)C2)no1	-17	1	-1	0	.	.
O=C(Cn1cc([N+](=O)[O-])cn1)Nc1ccc(-c2noc(-c3ccco3)n2)cc1	8	-37	1	0	.	.
COc1ccc2oc(=O)c(-c3nnc(-c4ccc(Cl)cc4)o3)cc2c1	84*	4	-1	0	3	7
COc1ccc(CN2CCN(CC3CC=CCC3)CC2)cc1OC (stereo not given)	61*	17	1	0	5	4
COc1ccc(S(=O)(=O)n2nc(-c3ccccc3)cc2N)cc1	-8	10	-1	0	.	.
O=C(CN1CCN(Cc2nc3ccccc3[nH]2)CC1)N1CCCc2ccccc21	91*	9	-2	0	1	24
Cc1nc2ccccc2n1CC(O)COc1ccc2ccccc2c1 (stereo not given)	11	15	1	0	.	.
COCCN(CCOC)S(=O)(=O)c1ccc2c(c1)OCCO2	5	-2	1	0	.	.
COc1cccc(OC)c1C(=O)N1CCN(Cc2ccncc2)CC1	75*	2	1	0	-12	-5
O=[N+]([O-])c1ccc(S(=O)(=O)NCCc2cn3ccsc3n2)cc1	-1	-4	-1	0	.	.
CCN1C(=O)C(CC(=O)Nc2cccc(C)c2)SC1=Nc1ccc(OC)cc1OC (stereo not given)	55*	30	1	0	2	1
O=C(OCN1C(=O)c2ccccc2C1=O)c1cc2c(s1)CCC2	74*	2	0	0	77*	6	AlphaScreen DR=>7.1
O=C(Cc1ccc(Br)cc1)Nc1ncc([N+](=O)[O-])s1	4	-20	-5	0	.	.
O=C(CN1CCCCC1)Nc1c2c(nc3ccccc13)CCC2	53*	2	-1	0	17	16
Cc1ccc(N2NC(=O)/C(=C\c3ccc(Br)c([N+](=O)[O-])c3)C2=O)cc1	-24	5	0	0	.	.
COc1ccccc1COCC(O)CNCC12CC3CC(CC(C3)C1)C2 (stereo not given)	64*	10	-1	1	15	16
CC(C)c1[nH]nc2c1C1(C(C#N)=C(N)O2)c2ccccc2-c2ccccc21	10	7	0	0	.	.
COc1ccc(C(=O)N2CCN(Cc3ccccc3)CC2)cc1	47	1	0	0	.	.
Clc1cccc(Cl)c1OCCCn1ccnc1	52*	-2	1	0	1	1
CCCc1nnc(-c2ccc(F)cc2)o1	-9	-8	0	0	.	.
SMILES	MITF inh	TEAD-YAP inh	GPR151 activ	FBW7 activator	MITF inh conf	AlphaScreen intf2	others
O=C(NCCc1ccc(O)cc1)c1cccc(-c2cccs2)c1	52*	4	1	0	41*	4	AlphaScreen DR=>6.3
Cn1c(COc2ccc3c(c2)OCO3)nnc1SCC(=O)O	-12	-10	0	0	.	.
CN1CCN(CCNC(=O)c2cccc(CN(C(=O)c3nc4ccc(-c5cn[nH]c5)cc4s3)C3CC3)c2)CC1	78*	50*	0	2	72*	-14	AlphaScreen DR=>6.5
COc1ccc(-c2cnc(N3CCC4(CC3)OCCO4)nc2)cc1	5	-27	0	0	.	.
COc1ccc(-c2nc(NCCCN3CCCC3=O)c3[nH]cnc3n2)cn1	11	4	1	0	.	.
O=C(/C=C/c1ccco1)NCC(=O)N/N=C/c1ccc(C(=O)O)cc1	51*	5	1	0	45*	-5	AlphaScreen DR=>6.5
C=C1C(C(=O)NCc2ccco2)C1C(=O)NCc1ccco1 (stereo not given)	63*	0	0	0	67*	13	AlphaScreen DR=>7.7
CCN(CC)C(=O)C1CCCN(c2nc(NCCOc3ccccc3)c3ncn(Cc4ccc(C(F)(F)F)cc4)c3n2)C1 (stereo not given)	10	0	0	0	.	.
COc1ccc(-n2nc(C(=O)NCC(=O)Nc3ccc(F)cc3)c3ccccc3c2=O)cc1OC	-8	17	1	0	.	.
CC(C)=C1C(=O)Nc2ccc(S(=O)(=O)N3CCOCC3)cc21	-12	6	-1	0	.	.
COc1ccc(CN2CCN(c3ccccn3)CC2)c(OC)c1OC	41	1	1	0	.	.
Cc1ccc(OCC(=O)NCCCN(C)C)c(Br)c1	17	9	-2	1	.	.
COc1cc(Nc2nc(SCC(=O)NCC3CCCO3)nc3ccccc23)cc(OC)c1 (stereo not given)	60*	5	0	0	-12	-8
CCCCOc1ccc(N2CC(C(=O)Nc3c(C)cccc3CC)CC2=O)cc1 (stereo not given)	3	9	0	0	.	.
O=C(O)c1cccc(NS(=O)(=O)c2cccc(C(=O)Nc3ccccc3)c2)c1	51*	4	1	0	12	-1
CCOc1ccccc1CN1CCC(C(=O)NCCN2CCOCC2)CC1	52*	1	0	0	4	16
COc1ccc(N2CC(NC(=O)Nc3ccc(S(=O)(=O)NC(C)=O)cc3)CC2=O)cc1 (stereo not given)	11	11	-1	0	.	.
Cc1ccc(S(=O)(=O)N/N=C/c2cccc(F)c2)cc1	16	1	0	1	.	.
Cc1ccc(C(=O)Nc2ccc(Cl)cc2)cc1S(=O)(=O)N1CCOCC1	-7	-9	0	0	.	.
CCOc1ccccc1CN1CCCC(C(=O)N2CCCCCC2)C1 (stereo not given)	70*	27	-1	0	16	18
N#Cc1ccccc1NC(=O)c1ccc(S(=O)(=O)N2CCOCC2)cc1	55*	-11	0	0	-12	-6
COc1cccc(C(=O)Nc2c3c(nn2-c2ccc(Oc4ccccc4)cc2)CSC3)c1	8	6	-1	1	.	.
COCCNC(=O)c1cccc(OC2CCN(C/C(C)=C/c3ccccc3)CC2)c1	4	9	0	0	.	.
